Measurements taken from PubChem BioAssay AID431 (Sanford-Burnham Center for Chemical Genomics, 2006).
The whole screen tested about 63,000 compounds, of which about 1,100 (1.7%) were called active.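 Rule for the calls: active = compounds whose percent cytotoxicity in the single-dose primary screen, scaled between solvent and toxic-drug controls, exceeds 50; inactive = the rest.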 Only a selection was taken, and actives are over-represented in it overall. Measured potencies and affinities stand elsewhere.

Experiment: cytotoxicity in KRAS-transformed pancreatic duct cells, primary screen, cell-based, fluorescence, HTS (AID 431);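 note: 0% = DMSO solvent wells and 100% = doxorubicin-treated wells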
Details: HPDE-C7K KRASV12 cells, Alamar Blue viability, 48 h; at 10 µM; stronger effect = higher value

SMILES	cytotoxicity
CNCCCC1c2ccccc2C=Cc2ccccc21	10.4% (inactive)
Cc1cc(C)c2nc(SCC#N)cc(C)c2c1	15.7% (inactive)
CC(=O)Nc1ccc(NC2=CC(=O)CC(C)(C)C2)cc1	-3% (inactive)
COc1ccc(-c2nnc(SCC(=O)Nc3sc4c(c3C#N)CCC4)n2CC2CCCO2)cc1 (stereo not given)	-1.4% (inactive)
CC(C)N(Cc1nc(-c2ccc(Cl)cc2)no1)C(=O)CCCN1C(=O)c2ccccc2C1=O	3.9% (inactive)
CN(C)c1ccc(NC(=O)CN2CCC(C(=O)c3ccc(F)cc3)CC2)cc1	10.1% (inactive)
Cc1ccc2c(c1)c(C)c(C)n2CC(O)Cn1nc(C)cc1C (stereo not given)	-6.3% (inactive)
O=C(COc1ccc(Cl)cc1)NCc1nnc(SCC(=O)Nc2ccccc2)o1	-7.7% (inactive)
CC(=O)NCCCc1c[nH]c2ccc(Cl)cc12	5.3% (inactive)
CCn1c(SCC(=O)c2cc(OC)ccc2OC)nnc1C1CC1	4.1% (inactive)
C/C(Cl)=C\Cn1c(N2CCCCCC2)nc2c1c(=O)n(C)c(=O)n2C	12% (inactive)
Cc1ccc(C(c2nnnn2C(C)(C)C)N(Cc2ccco2)Cc2cccs2)cc1 (stereo not given)	1.5% (inactive)
CCn1c(SCC(=O)Nc2ccc3c(c2)c2ccccc2n3CC)nnc1-c1ccco1	57.1% (active)
O=C(Cc1cccs1)Nc1nc(-c2ccccc2)cs1	-14.2% (inactive)
Cc1cccn2c(=O)c3cc(C(=O)NCCN4CCOCC4)c(=N)n(CCc4ccccc4)c3nc12	10.9% (inactive)
CC(NCCC(c1ccccc1)c1ccccc1)c1ccccc1 (stereo not given)	90.2% (active)
COc1cc(C(=S)N2CCCCC2)ccc1OCC(=O)N1CCCC1	-1.9% (inactive)
CS(=O)(=O)N(CC(=O)N1CCC(C(N)=O)CC1)c1ccc(Oc2ccccc2)cc1	4.5% (inactive)
c1cn2cc(-c3ccc4c(c3)OCO4)nc2s1	15.3% (inactive)
C=CCOc1ccc(/C(O)=C2\C(=O)C(=O)N(CCOC)C2c2cccnc2)cc1 (stereo not given)	-14% (inactive)
Cn1c(SCc2nc3ccccc3[nH]2)nnc1-c1cccs1	-13.1% (inactive)
CCCc1nc(NCc2ccco2)c(C#N)c2c1COC(C)(C)C2	1.1% (inactive)

SMILES	cytotoxicity
CCSc1ccccc1C(=O)Nc1cc(C)on1	-0.6% (inactive)
Cc1ccc(-c2cc(-c3cccc(F)c3)n[nH]2)c(O)c1	10.8% (inactive)
CC(=O)Nc1ccc(C(=O)CSc2nnc(Cn3nnc4ccccc43)n2C)cc1	3.6% (inactive)
CCCSc1nnc(NC(=O)Nc2ccccc2)s1	-9.2% (inactive)
Cc1ccc(SCc2nc(-c3ccccc3)no2)cc1	-10.8% (inactive)
O=C(COc1ccc2c(c1)OCO2)Nc1ccc2c(c1)oc1ccccc12	2.3% (inactive)
CCOc1ccc(NS(=O)(=O)c2ccc(SC)cc2)cc1	8.6% (inactive)
CCOc1ccc2[nH]c(=O)c(CN(CCOC)C(=O)N3CCOCC3)cc2c1	5.7% (inactive)
Cn1c(=O)[nH]c(=O)c2c1nc(Sc1ncccn1)n2CCCc1ccccc1	3.9% (inactive)
Cc1ccc(S(=O)(=O)n2nc(OC(=O)c3c(-c4ccccc4Cl)noc3C)cc2N)cc1	73% (active)
CCCCSc1nnc(C)c(=O)[nH]1	-3.8% (inactive)
CCOc1ccccc1N1CCN(C(=O)Nc2cccc(Cl)c2)CC1	-2.1% (inactive)
Cc1c(C(=O)N2CCCCC2)sc(NC(=O)C2CC2)c1C#N	2.5% (inactive)
Cc1ccc2c(c1)N(CCC(=O)NCc1ccc3c(c1)OCO3)C(=O)CO2	-4.5% (inactive)
COc1ccc(N(CC(=O)N2CCc3ccccc32)S(=O)(=O)c2c(C)noc2C)cc1	2% (inactive)
Cc1ccc(CNC2=NCCCCC2)n1C	0.1% (inactive)
Cc1cc(C)n2cc(CSc3nnnn3-c3ccccc3C)nc2n1	-17.4% (inactive)
COc1cccc(C(=O)N(CN2CCCC2=O)c2cccc(Cl)c2)c1	-17.4% (inactive)
Cc1ccc2nc(NCc3ccccc3)[nH]c2c1	85% (active)
COc1ccc(CNC(=O)C(C#N)c2nc3ccccc3nc2N2CCN(C)CC2)cc1 (stereo not given)	76.5% (active)
CCn1c(C(=O)NCc2ccccn2)cc2sccc21	-5.6% (inactive)
CN1C(=O)/C(=C2/C=CC=CN2C)OC1=S	-24.5% (inactive)

SMILES	cytotoxicity
CCCCC(=O)Nc1ccc(C(=O)NCc2ccncc2)cc1	-7.4% (inactive)
N=c1n(CCN2CCOCC2)c2ccccc2n1CC(O)COc1ccccc1 (stereo not given)	-9.7% (inactive)
COc1ccc(-c2[nH]ncc2-c2ccc(Cl)cc2)c(O)c1	47% (inactive)
COC(=O)C(NC(C)=O)(Nc1ccc(Br)cn1)C(F)(F)F (stereo not given)	2.3% (inactive)
CCc1cc(C(=O)Cc2ccc(F)cc2)c(O)cc1O	50.9% (active)
CCOC(=O)C1=C(SCC(=O)Nc2ccccc2)NC(=O)C(C#N)C12CCCCC2 (stereo not given)	5.3% (inactive)
O=C(Cn1c(=O)sc2ccccc21)Nc1ccccc1C(=O)O	18.1% (inactive)
CCOC(=O)c1ccc(CNC(=O)c2cc3cccc(OC)c3oc2=O)o1	-2.4% (inactive)
O=C(Nc1nnc(-c2cccs2)o1)c1cccc(C(F)(F)F)c1	77.3% (active)
Cc1cc(C)cc(NC(=O)Cn2ncn3c(cc4ccccc43)c2=O)c1	-13.3% (inactive)
Cc1ccc(S(=O)(=O)C(C#N)c2nc3ccccc3nc2N2CCCCC2)cc1 (stereo not given)	0.6% (inactive)
O=C(O)c1ccc(CN2C(=O)CSC2=S)cc1	-5.7% (inactive)
COc1ccc(S(=O)(=O)C(C#N)c2nc3ccccc3nc2N2CCCC(C)C2)cc1 (stereo not given)	60.2% (active)
Cc1nnc(SCC(=O)N2CCN(S(=O)(=O)c3ccccc3)CC2)[nH]c1=O	1.8% (inactive)
O=C(NCN1C(=O)C2C3C=CC(C3)C2C1=O)Nc1nccs1 (stereo not given)	-8.1% (inactive)
Nc1nc(NC(=O)c2ccco2)nn1-c1ccccc1	4.5% (inactive)
Cc1c(C(=O)OC2CCC(C)CC2)[nH]c2c1C(=O)CCC2 (stereo not given)	0.1% (inactive)
Fc1ccc2[nH]c3c(N4CCN(Cc5ccc6c(c5)OCO6)CC4)ncnc3c2c1	95.1% (active)
Cc1ccccc1C(=O)N1CCN(c2ccc(NC(=O)c3ccco3)cc2Cl)CC1	14.5% (inactive)
CC(=O)N1CCc2ccc(C(=O)CN3CCN(c4cccc(C)c4C)CC3)cc21	-16.3% (inactive)
O=S(=O)(Cc1ccccc1)NCc1ccccn1	1.9% (inactive)
